Assay results reported in ChEMBL document CHEMBL1201862, “PubChem BioAssay data set” (2004).
Among all 400,000 compounds or so, about 2,100 (0.53%) were called active. Inconclusive results (about 14%) are left out. How the calls were made is not given here. Many of the other results were omitted from the sample, so actives are more common in it than they were.

target: Ataxin-2 (Homo sapiens) (UniProt Q99700); assay: qHTS for Inhibitors of ATXN expression.; format: functional
Sequence (Q99700 whole entry): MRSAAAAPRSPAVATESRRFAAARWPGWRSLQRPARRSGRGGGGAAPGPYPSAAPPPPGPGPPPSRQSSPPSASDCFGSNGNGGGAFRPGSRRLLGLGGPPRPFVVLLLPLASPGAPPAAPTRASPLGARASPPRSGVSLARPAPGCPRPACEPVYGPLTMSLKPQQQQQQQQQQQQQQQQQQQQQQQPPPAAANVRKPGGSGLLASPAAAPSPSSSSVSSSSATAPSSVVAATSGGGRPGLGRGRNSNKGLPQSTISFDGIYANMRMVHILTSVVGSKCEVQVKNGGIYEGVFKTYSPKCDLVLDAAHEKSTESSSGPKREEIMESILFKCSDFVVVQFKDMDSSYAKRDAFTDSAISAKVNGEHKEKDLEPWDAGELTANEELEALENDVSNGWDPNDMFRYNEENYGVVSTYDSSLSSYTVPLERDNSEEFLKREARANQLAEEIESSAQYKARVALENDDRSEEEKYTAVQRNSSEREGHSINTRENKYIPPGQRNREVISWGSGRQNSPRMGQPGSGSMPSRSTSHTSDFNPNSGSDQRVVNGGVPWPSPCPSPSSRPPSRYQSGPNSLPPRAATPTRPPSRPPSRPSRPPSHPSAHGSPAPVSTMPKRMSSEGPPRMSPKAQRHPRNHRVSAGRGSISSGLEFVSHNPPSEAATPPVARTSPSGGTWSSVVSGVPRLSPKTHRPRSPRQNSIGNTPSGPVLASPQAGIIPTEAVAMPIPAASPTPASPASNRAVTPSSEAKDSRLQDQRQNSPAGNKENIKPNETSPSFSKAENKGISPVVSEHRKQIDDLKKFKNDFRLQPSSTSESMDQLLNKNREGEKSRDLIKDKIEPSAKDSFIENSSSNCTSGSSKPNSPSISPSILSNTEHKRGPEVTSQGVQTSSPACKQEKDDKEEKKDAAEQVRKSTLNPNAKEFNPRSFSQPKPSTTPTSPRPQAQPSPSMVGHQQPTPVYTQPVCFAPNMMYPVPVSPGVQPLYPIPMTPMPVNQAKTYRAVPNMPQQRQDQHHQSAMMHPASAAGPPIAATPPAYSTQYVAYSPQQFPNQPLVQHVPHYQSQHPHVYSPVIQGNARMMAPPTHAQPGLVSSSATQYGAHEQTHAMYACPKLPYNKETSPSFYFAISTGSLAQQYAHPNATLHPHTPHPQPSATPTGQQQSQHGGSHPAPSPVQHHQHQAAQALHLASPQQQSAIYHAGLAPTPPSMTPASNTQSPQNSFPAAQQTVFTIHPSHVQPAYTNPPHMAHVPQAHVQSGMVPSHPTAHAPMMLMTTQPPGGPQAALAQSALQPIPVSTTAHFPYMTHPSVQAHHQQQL

| SMILES | Potency |
| --- | --- |
| CSc1ccccc1NC(=O)c1cc(C2CC2)on1 | inactive |
| CCO/C=C1/C(=O)N(c2ccc(OC)cc2)C(=O)c2ccccc21 | inactive |
| c1ccc(-c2cc(NCCN3CCCCC3)c3ccccc3n2)cc1 | 20 µM (active) |
| Cc1ccc(C(=O)Nc2ccc(S(=O)(=O)Nc3ncccn3)cc2)cc1[N+](=O)[O-] | inactive |
| O=C(NCC(c1ccco1)N1CCCC1)c1cc(S(=O)(=O)N2CCOCC2)ccc1Cl (stereo not drawn) | inactive |
| CC1CCN(S(=O)(=O)c2ccc(NC(=O)CN3CCCC3)cc2)CC1 | inactive |
| CCCn1nc(NC(=O)CC(C)C)c2cc3cccc(C)c3nc21 | inactive |
| CC/C(=C\C1CCCCC1)C(NP(=O)(c1ccccc1)c1ccccc1)c1ccccc1 (stereo not drawn) | 35.5 µM (active) |
| O=C(CCC1CCCC1)NNC(=O)c1ccc(F)cc1 | inactive |
| Cn1c2ccccc2n2c(=O)cc(-c3ccccc3)c(C#N)c12 | inactive |
| CC1CCN(CCN=C(S)Nc2ccc(Cl)cc2)CC1 | inactive |
| CC(C)c1ccc(NC2=NN=C(c3cccs3)CS2)cc1 | inactive |
| COc1ccc(-c2csc(NC(C)c3nc4cc(Cl)c(Cl)cc4n3CCCO)n2)cc1 (stereo not drawn) | 39.8 µM (active) |
| COC(=O)c1ccc(C(=O)N(CCN(C)C)c2nc3c(Cl)cccc3s2)cc1 | inactive |
| Oc1ccc(NCc2cccc(OCc3ccccc3)c2)cc1 | 28.2 µM (active) |
| O=C(NCCN1C(=O)S/C(=C\c2ccc(Cl)c([N+](=O)[O-])c2)C1=O)C1=COCCO1 | 25.1 µM (active) |
| COCc1cc(C)nc2sc(C(=O)Nc3ccccc3F)c(N)c12 | inactive |
| N=c1c(C(=O)NC2CCCC2)cc2c(=O)n3ccccc3nc2n1CCCN1CCOCC1 | inactive |
| COc1cccc2c1C(=O)c1c(O)c3c(c(O)c1C2=O)CC(O)(C(C)=NNC(=O)c1ccc(Cl)c(Cl)c1)CC3OC1CC(N)C(O)C(C)O1 (stereo not drawn) | 2.67 µM (active) |
| O=[N+]([O-])c1cc(C(F)(F)F)cc([N+](=O)[O-])c1NCCN=C(S)Nc1ccc(Cl)c(Cl)c1 | 39.8 µM (active) |
| CCc1ccccc1NC(=O)c1sc2nc(C)cc(C)c2c1N | inactive |
| Cc1nc(SCc2ccccc2)c2ccsc2n1 | inactive |
| C=CCC[C@@H](Cc1ccc(F)cc1)C(=O)OC[C@H](Cc1c[nH]c2ccccc12)NC(=O)[C@@H](CC=C)CC(=O)NCCO | 39.8 µM (active) |

| SMILES | Potency |
| --- | --- |
| O=C(O)c1cccc(N2C(=O)c3cc4cccc(Br)c4cc3C2=O)c1 | inactive |
| C=CC[C@@H](CC(=O)N(CCO)Cc1ccccc1)C(=O)N[C@H](COC(=O)[C@@H](CC=C)CC(=O)OC(C)(C)C)c1ccccc1 | 31.6 µM (active) |
| CC(C)(C)C(=O)Nc1ccc(C(=O)Nc2cccc(Oc3ccc(C(=O)O)c(C(=O)O)c3)c2)cc1 | inactive |
| Cn1ncc(Oc2ccc([N+](=O)[O-])cc2)c(Cl)c1=O | inactive |
| Oc1ccc2ccccc2c1N=Nc1ccccn1 | 14.1 µM (active) |
| COc1ccccc1C(=O)/C=C/c1ccc(N2CCCCC2)c([N+](=O)[O-])c1 | 39.8 µM (active) |
| Cc1c(C#N)c2n(c1C)CCCC(=O)N2 | inactive |
| O=C(c1ccc(Cl)cc1)n1cnc2ccccc21 | inactive |
| O=C(O)c1cc2ccc(O)cc2oc1=O | inactive |
| CCc1cc(=O)oc2c3c(c(Cl)cc12)OCN(Cc1cccc(OC)c1)C3 | inactive |
| O=C(COc1coc(CN2CCc3ccccc32)cc1=O)N1CCCCC1 | inactive |
| Cc1cccn2c(=O)c3cc(C#N)/c(=N\C(=O)c4cccnc4)n(CC4CCCO4)c3nc12 (stereo not drawn) | inactive |
| COc1ccc(C(=O)OCc2ccc(C)cc2)cc1S(=O)(=O)N1CCOCC1 | inactive |
| CC(C)C[C@H]1CNC(=S)N1C[C@H]1CCCN1C[C@H](Cc1ccc(O)cc1)N1C[C@H](Cc2ccc(O)cc2)N(CCc2ccccc2)C1=S | 15.8 µM (active) |
| CC/N=c1\scc(-c2ccc(F)cc2)n1/N=C/c1ccccn1 | inactive |
| O=c1c(Cl)cc(Cl)nn1-c1ccccc1 | 25.1 µM (active) |
| CCOc1ccc(C2C(C(=O)Nc3ccccc3)=C(C)N=c3s/c(=C/c4cccc(OCC(=O)O)c4)c(=O)n32)cc1 (stereo not drawn) | inactive |
| Cc1cccn2c(=O)c3cc(C(=O)NC(C)C)c(=N)n(Cc4ccncc4)c3nc12 | inactive |
| COc1cc(/C=C2\C(=N)N3N=C(CC(=O)N4CCOCC4)SC3=NC2=O)cc(OC)c1O | inactive |
| CCn1ccnc1CN1CCc2c([nH]c3ccccc23)C1CC(C)C (stereo not drawn) | inactive |
| Cc1ccc(S(=O)(=O)Nc2ccccc2/C=N/c2nc3ccccc3n2C(C)C)cc1 | inactive |
| O=C(COc1ccc2ccc(=O)oc2c1)OCc1ccccc1 | inactive |
| COc1ccc(CC(=O)Nc2nn(C)c3nc4c(C)cccc4cc23)cc1 | inactive |

| SMILES | Potency |
| --- | --- |
| COc1ccc2noc3c2c1C(=O)c1ccccc1-3 | 39.8 µM (active) |
| Cc1nccn1CCN(C)Cc1cn(Cc2ccccc2)nc1-c1ccc2c(c1)OCO2 | inactive |
| COc1ccc(OC)c(NC(=O)C(C)Oc2ccc(Br)cc2)c1 (stereo not drawn) | inactive |
| ClC1(Cl)CC1CSc1nc2ccccc2[nH]1 (stereo not drawn) | inactive |
| Cc1c(CC(=O)N2CCN(C(=O)C3COc4ccccc4O3)CC2)c(=O)oc2cc(O)cc(O)c12 (stereo not drawn) | inactive |
| CCN(CC)c1ccc2cc(NC(=O)CCC(=O)O)c(=O)oc2c1 | inactive |
| S=C(Nc1ccc(Cl)c(Cl)c1)NC1CCN(Cc2ccccc2)CC1 | 28.2 µM (active) |
| COc1ccc(C(=O)OCC(=O)N2CCOCC2)cc1S(=O)(=O)N1CCOCC1 | inactive |
| COc1cccc(N2[C@@H](CC(C)=O)c3ccc(/C=C/C(C)=O)cc3S2(=O)=O)c1 | 35.5 µM (active) |
| CC(=O)N1c2ccc(S(=O)(=O)NCCC(=O)Nc3ccc(Cl)cc3)cc2CC1C (stereo not drawn) | inactive |
| O=C(OCn1ncc(Cl)c(Cl)c1=O)c1cccc(C(F)(F)F)c1 | 39.8 µM (active) |
| COCCN(Cc1ccccc1)C(=O)c1cccc(S(=O)(=O)N2CCCc3ccccc32)c1 | inactive |
| O=C(O)c1c2c(nc3ccc(Cl)cc13)CCC2 | inactive |
| COc1cc(N=Nc2cccc(S(N)(=O)=O)c2)c2ccccc2c1N | 35.5 µM (active) |
| COc1ccc(C(=O)NNC(=O)CSc2nc3c(=O)n(C)c(=O)n(C)c3[nH]2)cc1 | inactive |
| N=c1c(C(=O)NCc2ccc(F)cc2)cc2c(=O)n3ccccc3nc2n1CC1CCCO1 (stereo not drawn) | inactive |
| Cc1cc(C)cc(N2C(=O)C=CC2=O)c1 | 28.2 µM (active) |
| CCN(CC)C(=O)CN1C(=O)c2cccc3cccc1c23 | inactive |
| Cn1cc(/C=N/Nc2ccccc2)c2ccccc21 | inactive |
| Nc1nnc(-c2cc3ccccc3oc2=O)s1 | inactive |
| Brc1ccc2ncc(Br)cc2c1 | inactive |
| COc1ccc(C(=O)NCC(=O)OCC(=O)NCc2ccco2)cc1 | inactive |
